From PubChem BioAssay
Activity calls are given as the source filed them. The rule behind the calls is not given here.

Molecular target: Pantothenate synthetase (Mycobacterium tuberculosis (strain ATCC 25618 / H37Rv)) (UniProt P9WIL5)
Assay: Recombinant Mtb pantothenate synthetase (PanC) inhibitors, coupled enzyme, confirmatory (AID 375);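 note: 0% = full reaction with vehicle and 100% = no enzyme background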
Details: coupled enzyme assay; at 10 µM, active compounds read high

Pantothenate synthetase (Mycobacterium tuberculosis (strain ATCC 25618 / H37Rv)), sequence (P9WIL5 whole entry, looked up): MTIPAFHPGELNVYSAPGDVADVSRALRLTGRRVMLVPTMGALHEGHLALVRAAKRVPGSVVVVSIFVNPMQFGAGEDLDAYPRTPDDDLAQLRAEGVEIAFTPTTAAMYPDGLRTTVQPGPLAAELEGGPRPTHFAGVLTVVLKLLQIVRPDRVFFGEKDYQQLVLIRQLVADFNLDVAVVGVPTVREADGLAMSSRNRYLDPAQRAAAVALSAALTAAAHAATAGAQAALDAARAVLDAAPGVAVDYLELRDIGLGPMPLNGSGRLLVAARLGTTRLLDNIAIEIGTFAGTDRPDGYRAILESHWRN

| Compound | inhibition |
| --- | --- |
| CCOC(=O)N1CCN(C(=O)COc2ccc(Br)cc2Cl)CC1 | 0% (inactive) |
| NC(=O)C1CCN(CC(=O)N2c3ccccc3CCc3ccccc32)CC1 | 0% (inactive) |
| Cc1cccc(N2C(=O)CC(Sc3nc(C)c4c(n3)CCCC4)C2=O)c1 (centres undefined) | 0% (inactive) |
| CCCn1cc(SCC(=O)NCc2ccco2)c2ccccc21 | 3% (inactive) |
| COc1ccc(C(NC(=O)c2ccco2)c2ccc(OC)c(OC)c2)cc1 (centres undefined) | 0% (inactive) |
| O=C(NCCCn1ccnc1)c1csc2ccccc12 | 7% (inactive) |
| COc1ccccc1C1/C(=C(\O)c2c(C)nc3c(C)cccn23)C(=O)C(=O)N1CCCN(C)C (centres undefined) | 0% (inactive) |
| Cc1ccc(NC(=O)c2ccc(NS(=O)(=O)c3c(C)noc3C)cc2)cc1C | 0% (inactive) |
| Cc1ccc(N(CC(O)CN2CCCC2)S(=O)(=O)c2ccc(C)cc2)cc1 (centres undefined) | 0% (inactive) |
| COCCN(C(=O)c1csnn1)C(C(=O)NC(C)(C)C)c1cccc(OC)c1 (centres undefined) | 1% (inactive) |
| CC(=O)C1=C(O)C(=O)N(c2ccc(C(=O)O)cc2)C1c1ccccc1 (centres undefined) | 0% (inactive) |
| COc1ccc(C2CC(=O)C(C=NCCN3CCOCC3)=C(O)C2)cc1 (centres undefined) | 0% (inactive) |
| O=C(Nc1cccc(F)c1)N1CC=C(n2c(=O)[nH]c3ccccc32)CC1 | 5% (inactive) |
| Cc1ccc(C(=O)CSc2n[nH]c(-c3ccco3)n2)cc1C | 1% (inactive) |
| O=C(COc1ccccc1)Nc1ccc(-c2nnc(-c3ccco3)o2)cc1 | 2% (inactive) |
| CCOC(=O)CSc1nnc(-c2ccc(Cl)cc2Cl)o1 | 2% (inactive) |
| CC(C)(C)NC(=O)CC(CC(=O)O)c1ccccc1 (centres undefined) | 0% (inactive) |
| N#Cc1c2n(c(=S)n(-c3ccccn3)c1=O)CCCCC2 | 2% (inactive) |
| COc1cccc(-c2nnc(NC(=O)Cc3cccs3)s2)c1 | 0% (inactive) |
| COC(=O)CCn1nnc(-c2cccs2)n1 | 1% (inactive) |

| Compound | inhibition |
| --- | --- |
| CCOC(=O)c1sc(NC(=O)COC(=O)Cn2cnc3ccccc32)c(C(=O)OCC)c1C | 3% (inactive) |
| CCOC(=O)C1CCCN(C(=O)c2cccs2)C1 (centres undefined) | 8% (inactive) |
| CCC(C)(C)n1nnnc1C(c1ccc(OC)c(OC)c1)N1CCN(c2ccccc2)CC1 (centres undefined) | 0% (inactive) |
| CC1(C)CC(=O)c2cnc(NCc3ccco3)nc2C1 | 0% (inactive) |
| Cc1cc(NC(=O)COc2ncnc3sc(C)c(C)c23)no1 | 0% (inactive) |
| Cc1ccc(C(C)C)c(OCCn2c(=O)oc3ccccc32)c1 | 0% (inactive) |
| CCCC(C)C1C(C#N)=C(N)Oc2cc(C)oc(=O)c21 (centres undefined) | 1% (inactive) |
| CN(C)c1ccc(-c2nn3c(-c4ccc(Cl)cc4Cl)nnc3s2)cc1 | 9% (inactive) |
| CCCc1cn(S(=O)(=O)c2ccc(OC)cc2OC)nc1N | 0% (inactive) |
| CCOC(=O)c1c(NC(=O)c2ccoc2C)sc2c1CCC2 | 7% (inactive) |
| CCOC(=O)Cc1nnc(NC(=O)c2ncn[nH]2)s1 | 0% (inactive) |
| COc1ccc(OC)c(C2=NOC(C(=O)Nc3c(C)n(C)n(-c4ccccc4)c3=O)C2)c1 (centres undefined) | 2% (inactive) |
| O=C(CN1C(=O)CC(c2ccccc2)=Nc2ccccc21)NCc1ccco1 | 0% (inactive) |
| CCn1cc(C(=O)NCCC2=CCCCC2)c(=O)c2cc(S(=O)(=O)N(C)C)ccc21 | 0% (inactive) |
| NC(=O)CSc1nnc(-c2cc3ccccc3o2)n1Cc1ccccc1 | 0% (inactive) |
| CC(Sc1nnnn1-c1ccccc1)C(=O)Nc1ccc(Cl)cn1 (centres undefined) | 2% (inactive) |
| O=C(O)C1C2C=CC(O2)C1C(=O)NCc1ccc(Cl)cc1 (centres undefined) | 13% (inactive) |
| COc1cccc(N2CCN(Cc3cccnc3)CC2)c1 | 3% (inactive) |
| CN(C)c1cccc(NC(=O)CCc2ccccc2)c1 | 0% (inactive) |
